# Laboratory results reported in PubChem BioAssay AID2113 (National Center for Advancing Translational Sciences (NCATS), 2009).
# Results filed as inconclusive are left out. Calls of active or inactive are those of the source. Calls come from the whole dose curve; as a rule, active = well fitted curve in either direction with a large enough effect; inconclusive = small, poorly fitted or top-dose-only effect; inactive = no such curve, though single readings can be large or run the other way.
# Molecular target: Lysosomal alpha-glucosidase (Homo sapiens) (UniProt P10253)
# Test: Confirmation of Inhibitors and Activators of Human alpha-Glucosidase From Spleen Homogenate;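 for Potency: fluorescence of 4-methylumbelliferone released from a fluorogenic glucopyranoside substrate at pH 5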; for activity change, both directions: 0% is about no effect
# Conditions: alpha-glucosidase enzyme activity; series mostly up to 60.5 µM; activity change, both directions: at the top concentration
# In short: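 Compounds titrated against spleen-homogenate alpha-glucosidase, pH 5.0, 1 mM 4-MU-glucoside substrate, 37 C for 40 min. Fluorescence after pH 10 stop, normalised to no-enzyme and enzyme controls; Hill-equation AC50.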
# Potency is the fitted concentration of half-maximal effect.
SMILES,"activity change, both directions",Potency
CC(=O)c1ccc(N2CCN(C(=O)c3ccc4c(c3)CCC(=O)N4)CC2)cc1,-3.11% (inactive),
CC(C)Cn1c(SCC(=O)N2CCN(S(=O)(=O)c3ccccc3)CC2)nc2ccccc21,-15.3% (inactive),
COc1ccc(CCn2c3c(c(=O)[nH]c2=S)CN(CC(C)C)CN3)cc1OC,,14.1 µM (active)
CCNc1ccc(C2(O)C(=O)c3ccccc3C2=O)cc1,-0.766% (inactive),
O=C(O)Cn1nnnc1SCC(=O)Nc1ccc(OC(F)(F)F)cc1,0.139% [at 31.5 µM] (inactive),
CC(C)CNc1c(N)n(CC(C)C)c(=O)[nH]c1=O,0.596% [at 31.5 µM] (inactive),
CC1(C)CC(=O)c2cc(C(=O)NCc3ccco3)c(=O)n(-c3ccc(Cl)cc3)c2C1,-1.85% [at 31.5 µM] (inactive),
O=NOc1ccc(/C=C/c2nccc3c2[nH]c2ccccc23)cc1,-0.201% (inactive),
O=C(CCc1cccc(S(=O)(=O)N2CCOCC2)c1)NN=C1c2ccccc2-c2ccccc21,-5.44% (inactive),
CC(=O)c1ccc(N2CCN(S(=O)(=O)c3ccc4c(c3)C(=O)OC4)CC2)cc1,-1.65% (inactive),
CC1CCc2nc(-c3cc4c(ccc5ccccc54)oc3=O)sc2C1 (centres undefined),3.9% (inactive),
O=C(Nc1ccc(OCC(=O)N2CCN(S(=O)(=O)c3ccccc3)CC2)cc1)c1ccco1,-14.1% (inactive),
CCc1ccc(-c2nc(-c3cc4ccc(O)cc4oc3=O)sc2C)cc1,25.8% (inactive),
O=C(c1ccccc1)N1CCN(C(=O)N(c2ccccc2)c2ccccc2)CC1,1.94% (inactive),
CC(C)Cn1c(SCC(=O)N2CCCCC2)nc2ccccc2c1=O,-2.36% [at 31.5 µM] (inactive),
Cc1sc(-c2cc3c(ccc4ccccc43)oc2=O)nc1-c1ccccc1,3.68% (inactive),
CCOC(=O)c1ccc(NC(=O)c2ccccc2)cc1,1.14% [at 31.5 µM] (inactive),
COc1ccc(CCN2CNc3c(c(=O)n(C)c(=O)n3C)C2)cc1OC,0.232% [at 31.5 µM] (inactive),
CC(N=C(NC#N)Nc1ccncc1)C(C)(C)C (centres undefined),1.36% (inactive),
